Test results as given in ChEMBL document CHEMBL4513216, “Probing the Open Global Health Chemical Diversity Library for Multistage-Active Starting Points for Next-Generation Antimalarials” (ACS Infect Dis, 2020).
In all, about 69,000 compounds went through this assay and about 8,600 (12%) showed an effect of 50% or more. Many of the other results were omitted from the sample, so strong results are more common in it than they were.

These compounds were tested on Plasmodium berghei (assay: Screen against P. berghei liver stage (PbLuc), transformed with Luciferase, at 10uM). Settings: tested at 10 uM.
Format: functional, HepG2

Compound | INHIBITION
Cc1ccnc(N2CCCC(c3nccn3C(C)C)C2)n1 (stereo unspecified) | 15.8%
Cc1nccc(N[C@H]2CN(CCS(C)(=O)=O)C[C@@H]2C2CC2)n1 | 39.3%
O=C(NCCNc1ccccn1)N1CCC(O)CC1 | 7.585%
COc1ccc(Cl)cc1CN(C)CC(=O)Nc1ccnn1C(C)C1CC1 (stereo unspecified) | -75.4%
O=C(Nc1ccccc1)C1=NOC2(CCCN(C(=O)C3CCCC3)C2)C1 (stereo unspecified) | -31%
CCc1csc(C2CCCN(C(=O)c3cc(C4CC4)[nH]n3)C2)n1 (stereo unspecified) | 27.8%
CSc1nccc(N2CCC(NCc3ccc4c(c3)OCO4)CC2)n1 | 57.4%
CN1CCCN(S(=O)(=O)c2cccc(C(=O)N3CCCCCC3)c2)CC1 | 36%
CCc1n[nH]c(C2CN(C(=O)c3cscn3)CCO2)n1 (stereo unspecified) | -23.9%
Cc1occc1C(=O)N1CCC[C@]2(C[C@@H](OCc3ccccn3)CO2)C1 | 22.9%
CC(C)(C)c1ncc(S(C)(=O)=O)c(C2CCCNC2)n1 (stereo unspecified) | 25.3%
CCC(C)N(Cc1ccsc1)C(=O)c1ccc(CO)cc1 (stereo unspecified) | 2.7%
COCCC(=O)N[C@H]1CC[C@H](Nc2nccc(-c3ccncc3)n2)C1 | 61.5%
CC(c1nc(C2CC2)no1)N1CCN(Cc2nnc(C3CC3)o2)CC1 (stereo unspecified) | -51.5%
O=C(NCC1CC1)c1nnc2ccc(Cl)cc2n1 | 5.21%
CSCCNc1ccc(C(=O)N(C)Cc2ccc3ccccc3n2)cn1 | 56.1%
Cc1ccc(C)c(OCCN2CCC(N3CCNC3=O)CC2)c1 | 38.1%
CCCNc1nnc(S(=O)(=O)CCOCC)s1 | 5.05%
CCC1(O)CCCN(c2ncnc3c2c(C)nn3C)C1 (stereo unspecified) | 13.7%
CCc1nnc2n1CCN(Cc1cc(Cl)c3c(c1)OCCCO3)C2 | 23.6%
O=C(Cc1cccc(F)c1)N1CCc2ncnc(N3CCCC3)c2CC1 | -13.9%
O=C1CSC(c2ccc(Cl)cc2Cl)c2c(n(C3CCOCC3)[nH]c2=O)N1 (stereo unspecified) | 54.5%

Compound | INHIBITION
COc1ccc2c(c1)CCCN(C(=O)NCC1CCCO1)C2 (stereo unspecified) | 37.4%
COCC(=O)NCCCn1ncc2c(C)cccc21 | 20.1%
Cc1cc(C2CCCN(S(=O)(=O)c3cn(C)cn3)C2)ccn1 (stereo unspecified) | 12.8%
CC(NC(=O)N1CCC(c2ccccc2)CC1)c1nncn1C (stereo unspecified) | 13.3%
O=C(c1ccnnc1)N1CC[C@@H](O)[C@@H]1Cc1ccccc1 | -3.58%
Cn1cc(C2CCCN2C(=O)CCc2cnn(-c3ccccc3)c2)cn1 (stereo unspecified) | 5.03%
O=C1CO[C@@H]2CN(CC3CC3)C[C@H]2N1Cc1cccc(F)c1 | 75.4%
CC(C(=O)N1CCN(c2ccccc2)CC1)n1cc(Br)cn1 (stereo unspecified) | -35.4%
COCCN1CCC(CNC(=O)c2c[nH]c(=O)c(Cl)c2)CC1 | -16%
COc1cc(C(C)NCc2ncccc2C)ccc1SC(F)F (stereo unspecified) | 66.2%
CC(C)c1noc(-c2ccc(-n3cnc(C(=O)O)c3)nc2)n1 | 2.49%
Cc1ccc(-c2noc([C@@H]3C[C@H](NC(=O)NC(C)C)CN3C)n2)cc1 | 23%
CCN(C)c1ccc(CNC(=O)CCn2cc(C)cn2)cc1F | 12.8%
CCC(C)(NCC(=O)NC(C)C)c1nc(C)cs1 (stereo unspecified) | 76.7%
CCOCCN1CCc2cncnc2C1 | 53.3%
CCC(=O)Nc1nnc(CCOc2ccccc2)s1 | -17.2%
Cc1cc(C)nc(NCc2cc3n(n2)CCCN(C(=O)C2CCC2)C3)n1 | 13.3%
CCC(=O)NC1CCCN(c2cncc(OCc3ccccc3)n2)C1 (stereo unspecified) | 1.56%
c1coc(CN2C[C@@H]3OCCN(CC4CCCO4)[C@@H]3C2)c1 (stereo partly specified) | 41.6%
O=C1NCCCCC1Sc1ccc(F)c(F)c1 (stereo unspecified) | 25.2%
NC(=O)C1CCN(CC(=O)N(Cc2ccccc2)Cc2nccs2)CC1 | 2.15%
O=C(NCCc1ccccc1)C1CCCN(c2ccc3nncn3n2)C1 (stereo unspecified) | -23.5%

Compound | INHIBITION
c1cnn(CCN2CCOC(Cn3cccn3)C2)c1 (stereo unspecified) | -59.4%
COc1cccc(Nc2nc(N3CCCC3)nc3c2CNCC3)c1 | 42.5%
CCOc1ccc(C(F)(F)F)cc1NC(=O)N1CCC(C(N)=O)CC1 | -3.21%
CCOC(=O)N1CCCn2nc(C(=O)NCCN(C)C)cc2C1 | -10.2%
c1ccc(OCc2noc(CN3CCC(N4CCSCC4)CC3)n2)cc1 | 79.5%
CCc1cc(C(=O)N[C@@H]2CC[C@@H](N3CCOCC3)[C@@H]2O)no1 | 10.9%
CN(C)CC(NC(=O)c1ccn(C)c(=O)c1)c1ccccc1 (stereo unspecified) | 4.34%
Cc1nc(Nc2cnccn2)cc(C2CN(C(C)C)C2)n1 | -21.4%
N#CCCSc1sc2c(O)cc(O)nc2c1C#N | 38.2%
CC[C@H](C)Nc1nccc(-c2cnc3sc(C)cn3c2=O)n1 | 39.7%
COc1ccc(CCNC(=O)NCc2cccc(C(N)=O)c2)cc1OC | 37.4%
Cc1ccsc1CN(C)CCc1scnc1C | 46.9%
CC(C)Cc1noc(CN2CCOCC2C)n1 (stereo unspecified) | 51%
COc1c(C2CCCN2Cc2nc(C3CC3)no2)c(C)nn1C (stereo unspecified) | 52.3%
COc1ccc(CC(=O)NCCCc2nnc3nc(C)cc(C)n23)cc1 | 52.7%
Cc1nc(C2CCCN(C(=O)c3ccc(S(C)(=O)=O)cc3)C2)no1 (stereo unspecified) | -29.8%
Cc1nc2sccn2c1CN(CCCN(C)C)Cc1ccccn1 | -12.5%
O=C(Nc1ccccc1)c1cccc(S(=O)(=O)NC[C@@H]2C[C@H](F)CN2)c1 | 60.2%
Brc1cccc(-c2noc(CN3CCOCC3)n2)c1 | 43.3%
CC(C)c1noc(C(C)S(=O)(=O)CC(=O)N2CCCC2)n1 (stereo unspecified) | 37.9%
CCN(Cc1ccncc1)c1nc(C)nc2oc(C)nc12 | 40.6%
O=C(c1n[nH]cc1Cl)N1CCSCC1 | -10.6%

Compound | INHIBITION
NC(=O)NC(=O)CCSCc1cc(F)cc2cccnc12 | -28.9%
Cc1ccc(C(=O)N2C[C@@H]3OCCN(CCN4CCCC4)[C@@H]3C2)cn1 | 19.9%
CC(C)CN1CCCC1c1cc[nH]n1 (stereo unspecified) | 52.7%
O=C(N[C@@H]1CCC[C@@H](N2CCOCC2)[C@@H]1O)c1cnn2cccnc12 | -32.2%
Cc1cc(NC(=O)N2CCOCC2)nn1-c1ccccc1Cl | 33.4%
NCC1CCC(C(NC(=O)CC2CCCC2)c2ccccn2)CC1 (stereo unspecified) | 1.11%
Cc1cc(S(=O)(=O)N2CCC(S(C)(=O)=O)CC2)ccc1F | 16.6%
CC(c1nnc(-c2cccs2)o1)N1CCn2c(nnc2C2CC2)C1 (stereo unspecified) | 51.5%
O=c1c2sccc2nc2n1CCN(Cc1cc(F)ccc1F)CC2 | 3.91%
Cc1ccc(-n2cc(C(=O)N3CCCC(n4cccn4)C3)nn2)cc1 (stereo unspecified) | -2.19%
CC1CCCCN1CCNC(=O)c1scnc1Cl (stereo unspecified) | 0.411%
Cc1nc(NCc2cccc(F)c2)cc(C2CCNCC2)n1 | 24.8%
CC(C)(C)c1cc(=O)[nH]c(-c2ccccc2CN2CCCCCC2)n1 | -7.65%
Cc1cccc(CN2CCC3(CC2)NC(=O)C[C@H]3c2cnn(C)c2)n1 | 1.61%
CNc1cccc(C2CCN(C(C)=O)CC2)n1 | -9.51%
Cc1ccc(N2CCCC3(COCCN(c4cnccn4)C3)C2)nn1 (stereo unspecified) | -22.1%
COCCNC(=O)CNC(=O)c1nc(Cc2c(Cl)cccc2Cl)no1 | 9%
O=C(c1ccc2c(c1)CCC2)N1CCn2ncnc2C1 | 40.4%
Cc1ccc(C(=O)NCC(O)c2cccc(F)c2)c(=O)[nH]1 (stereo unspecified) | 52.5%
CC(C)CC(=O)N1CC(=O)c2sc(Nc3ccc(F)cc3)nc2C1 | 51.5%
CCCC(=O)N1CCC(c2cc3cccnc3c(O)n2)CC1 | 1.62%
Cc1n[nH]c(C)c1CN1CCC(c2cc(C(C)C)n[nH]2)CC1 | 13.9%

Compound | INHIBITION
COCCN(CCOC)C(=O)c1cccc(Cn2nc(C)cc2C)c1 | 11.1%
CCCC(O)CN1CCC(=O)N(Cc2ccccc2)Cc2ccccc21 (stereo unspecified) | -30%
Cc1nc(CN(C)Cc2csc(-c3cccs3)n2)co1 | 15.7%
Cc1cc(C)n(Cc2ccc(-c3noc(C(=O)NCCCO)n3)cc2)n1 | 33%
O=C1NCC(C(=O)Nc2ncc(Cc3ccc(F)cc3)s2)N1 (stereo unspecified) | 26.5%
O=C(Cc1cccc(F)c1)N1CCn2cc(Cn3cccn3)nc2C1 | 26.4%
Cc1cnc(C(=O)N2C[C@@H]3CC[C@H]2CN(c2cnccn2)C3)cn1 | -55.1%
CS(=O)(=O)NCC1CCCN(C(=O)c2ccc(F)c(F)c2)C1 (stereo unspecified) | 53%
Cc1ccc2cc(C(=O)N3CCS(=O)(=O)CC3)[nH]c2c1 | 53.6%
O=C(CC1CC1)NCc1cc(=O)n2c(n1)CN(Cc1ccoc1)CCC2 | 36.8%
CN(Cc1ccccn1)C(=O)[C@H]1CO[C@H]2CCN(CC3CC3)C[C@H]2C1 | 11.3%
Fc1ccc(CNCc2nnc3n2CC(C(F)(F)F)CC3)c(F)c1 (stereo unspecified) | 63%
CCOc1ncccc1CNC(=O)N1CCC(n2cncn2)CC1 | 11.4%
CN(C)c1nc(CNC(=O)Nc2cccc([S+](C)[O-])c2)cs1 (stereo unspecified) | 12.4%
COC[C@@]12CCO[C@@H]1CCN(Cc1ccccc1F)C2 | 23.5%
CC(C)CN(Cc1nc2c(cnn2C)c(=O)[nH]1)CC(C)C | -33.55%
O=C1CN(CCS(=O)(=O)c2ccc(Cl)cc2)CCN1 | 14%
CCNCc1ccc(OCc2ccc3c(c2)OCCO3)cc1 | 67.3%
